# Measured values taken from PMC7862700, “An all-to-all approach to the identification of sequence-specific readers for epigenetic DNA modifications on cytosine”.
# Tests used:
# Experiment in all cases: DAPPL (digital affinity profiling via proximity ligation, sequencing); 10 mM Tris-HCl pH 7.5, 50 mM NaCl, 1 mM DTT, 4% glycerol, room temperature, 30 min; GST-TFs on glutathione beads, 16-mer random dsDNA library, 0.1% formaldehyde crosslink after washing; high values mean tight binding
# FLI1 = target: T1, FLI1 (Homo sapiens, UniProt Q01543 1-452); settings: protein: recombinant; tags: N-terminal GST; dsDNA, one strand shown
# T1 sequence: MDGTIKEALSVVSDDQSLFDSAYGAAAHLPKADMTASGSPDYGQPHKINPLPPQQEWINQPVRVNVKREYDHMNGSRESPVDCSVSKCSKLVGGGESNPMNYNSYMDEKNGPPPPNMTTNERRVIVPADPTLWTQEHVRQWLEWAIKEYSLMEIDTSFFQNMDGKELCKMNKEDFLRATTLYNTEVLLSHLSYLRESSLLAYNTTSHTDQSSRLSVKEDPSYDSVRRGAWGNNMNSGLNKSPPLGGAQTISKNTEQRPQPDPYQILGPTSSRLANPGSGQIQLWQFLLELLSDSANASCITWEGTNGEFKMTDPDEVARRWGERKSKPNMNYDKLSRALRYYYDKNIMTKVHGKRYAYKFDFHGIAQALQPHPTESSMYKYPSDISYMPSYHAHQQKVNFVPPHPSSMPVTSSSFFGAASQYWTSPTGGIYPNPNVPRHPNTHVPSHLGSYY
# In short: (§1)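 The binding signal reported is, for every hexamer, its read frequency for a factor over its read frequency for the tag-only sample. Reads came from pools of yeast-expressed, GST-fused human transcription factors on glutathione beads, barcoded with DNA and mixed with that sample, which were incubated with 200 nmole of a random double-stranded 16-mer DNA library in Tris/NaCl/DTT/glycerol buffer at room temperature for 30 min. After washing, the pools were crosslinked with 0.1% formaldehyde, proximity-ligated with BsaI/T4 ligase for 1 h at 37 °C, PCR-amplified and sequenced on an Illumina NextSeq500.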
# ELK1 = target: T2, ELK1 (Homo sapiens, UniProt P19419 1-428); settings: protein: recombinant; tags: N-terminal GST; dsDNA, one strand shown
# T2 sequence: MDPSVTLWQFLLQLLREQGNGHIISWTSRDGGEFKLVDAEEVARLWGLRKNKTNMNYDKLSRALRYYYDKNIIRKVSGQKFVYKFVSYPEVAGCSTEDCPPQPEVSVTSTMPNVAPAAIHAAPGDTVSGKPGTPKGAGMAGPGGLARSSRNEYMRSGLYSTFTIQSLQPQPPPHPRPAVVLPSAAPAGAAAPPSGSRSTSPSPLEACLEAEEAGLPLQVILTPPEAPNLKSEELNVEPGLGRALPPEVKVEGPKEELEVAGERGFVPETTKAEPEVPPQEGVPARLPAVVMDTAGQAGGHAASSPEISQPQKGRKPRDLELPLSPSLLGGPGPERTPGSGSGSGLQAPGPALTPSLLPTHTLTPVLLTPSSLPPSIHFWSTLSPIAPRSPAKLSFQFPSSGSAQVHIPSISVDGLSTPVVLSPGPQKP
# In short: as §1
# GABPA = target: T3, GABPA (Homo sapiens, UniProt Q06546 1-454); settings: protein: recombinant; tags: N-terminal GST; dsDNA, one strand shown
# T3 sequence: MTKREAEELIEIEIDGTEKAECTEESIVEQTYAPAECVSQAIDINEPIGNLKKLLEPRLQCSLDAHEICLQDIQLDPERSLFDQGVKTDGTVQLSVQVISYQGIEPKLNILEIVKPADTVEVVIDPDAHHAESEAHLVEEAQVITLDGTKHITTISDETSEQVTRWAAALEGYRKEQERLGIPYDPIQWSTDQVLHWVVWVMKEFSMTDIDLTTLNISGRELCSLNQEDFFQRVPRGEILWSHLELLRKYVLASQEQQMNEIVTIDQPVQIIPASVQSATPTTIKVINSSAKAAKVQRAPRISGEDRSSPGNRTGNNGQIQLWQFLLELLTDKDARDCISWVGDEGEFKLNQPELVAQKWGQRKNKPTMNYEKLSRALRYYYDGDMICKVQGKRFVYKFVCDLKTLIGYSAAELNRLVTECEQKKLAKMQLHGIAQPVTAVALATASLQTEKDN
# In short: as §1
# ERG = target: T4, ERG (Homo sapiens, UniProt P11308 1-479); settings: protein: recombinant; tags: N-terminal GST; dsDNA, one strand shown
# T4 sequence: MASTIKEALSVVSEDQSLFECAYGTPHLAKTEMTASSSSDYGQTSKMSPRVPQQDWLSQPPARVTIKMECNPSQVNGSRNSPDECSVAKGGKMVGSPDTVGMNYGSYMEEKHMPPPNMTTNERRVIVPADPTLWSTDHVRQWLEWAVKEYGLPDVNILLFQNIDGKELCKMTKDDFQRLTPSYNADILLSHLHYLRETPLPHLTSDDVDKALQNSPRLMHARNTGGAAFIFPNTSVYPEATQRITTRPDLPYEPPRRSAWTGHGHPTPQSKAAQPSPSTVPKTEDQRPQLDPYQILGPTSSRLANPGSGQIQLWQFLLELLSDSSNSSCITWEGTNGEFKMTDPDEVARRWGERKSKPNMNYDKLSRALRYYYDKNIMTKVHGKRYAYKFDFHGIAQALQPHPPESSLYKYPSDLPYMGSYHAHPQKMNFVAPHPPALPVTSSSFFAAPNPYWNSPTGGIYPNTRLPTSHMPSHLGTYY
# In short: as §1
# ELF1 = ELF1 (Homo sapiens, UniProt P32519 1-619); settings: protein: recombinant; tags: N-terminal GST; dsDNA, one strand shown
# In short: as §1
# EHF = target: T5, EHF (Homo sapiens, UniProt Q9NZC4 1-300); settings: protein: recombinant; tags: N-terminal GST; dsDNA, one strand shown
# T5 sequence: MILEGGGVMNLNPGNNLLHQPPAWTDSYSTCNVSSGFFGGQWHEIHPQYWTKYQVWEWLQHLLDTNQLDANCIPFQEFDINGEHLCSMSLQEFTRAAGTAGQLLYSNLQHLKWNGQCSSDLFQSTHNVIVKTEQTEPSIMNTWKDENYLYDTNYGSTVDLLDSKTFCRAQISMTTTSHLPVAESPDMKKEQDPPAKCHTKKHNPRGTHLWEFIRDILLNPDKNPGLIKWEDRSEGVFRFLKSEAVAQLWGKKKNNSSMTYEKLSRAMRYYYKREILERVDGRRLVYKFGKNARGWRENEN
# In short: as §1
# SPI1 = SPI1 (Homo sapiens, UniProt P17947 1-270); settings: protein: recombinant; tags: N-terminal GST; dsDNA, one strand shown
# In short: as §1
# SPIB = SPIB (Homo sapiens, UniProt Q01892 1-262); settings: protein: recombinant; tags: N-terminal GST; dsDNA, one strand shown
# In short: as §1
# ELK3 = target: T6, ELK3 (Homo sapiens, UniProt P41970 1-407); settings: protein: recombinant; tags: N-terminal GST; dsDNA, one strand shown
# T6 sequence: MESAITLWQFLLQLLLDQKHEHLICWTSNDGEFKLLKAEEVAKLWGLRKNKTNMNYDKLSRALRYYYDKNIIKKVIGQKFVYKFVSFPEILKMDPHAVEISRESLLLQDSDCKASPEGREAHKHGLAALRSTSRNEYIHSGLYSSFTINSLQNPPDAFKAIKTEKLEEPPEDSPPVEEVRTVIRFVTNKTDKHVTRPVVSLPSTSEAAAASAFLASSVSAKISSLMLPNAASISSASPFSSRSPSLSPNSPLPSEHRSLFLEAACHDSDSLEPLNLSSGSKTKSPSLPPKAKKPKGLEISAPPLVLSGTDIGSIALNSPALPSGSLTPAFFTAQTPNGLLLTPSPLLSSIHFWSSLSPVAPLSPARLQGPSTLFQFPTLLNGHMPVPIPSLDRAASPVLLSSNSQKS
# In short: as §1
# FEV = target: T7, FEV (Homo sapiens, UniProt Q99581 1-238); settings: protein: recombinant; tags: N-terminal GST; dsDNA, one strand shown
# T7 sequence: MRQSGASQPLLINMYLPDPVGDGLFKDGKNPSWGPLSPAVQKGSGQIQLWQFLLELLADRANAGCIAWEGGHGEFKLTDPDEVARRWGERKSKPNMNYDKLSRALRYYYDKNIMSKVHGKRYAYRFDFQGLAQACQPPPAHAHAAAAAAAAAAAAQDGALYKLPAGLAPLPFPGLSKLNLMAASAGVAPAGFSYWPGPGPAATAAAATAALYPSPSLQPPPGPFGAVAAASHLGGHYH
# In short: as §1
# ETV5 = ETV5 (Homo sapiens, UniProt P41161 1-510); settings: protein: recombinant; tags: N-terminal GST; dsDNA, one strand shown
# In short: as §1
# HSF1 = HSF1 (Homo sapiens, UniProt Q00613 1-529); settings: protein: recombinant; tags: N-terminal GST; chain copies: 3; dsDNA, one strand shown
# In short: as §1
# SPIC = target: T8, SPIC (Homo sapiens, UniProt Q8N5J4 1-248); settings: protein: recombinant; tags: N-terminal GST; dsDNA, one strand shown
# T8 sequence: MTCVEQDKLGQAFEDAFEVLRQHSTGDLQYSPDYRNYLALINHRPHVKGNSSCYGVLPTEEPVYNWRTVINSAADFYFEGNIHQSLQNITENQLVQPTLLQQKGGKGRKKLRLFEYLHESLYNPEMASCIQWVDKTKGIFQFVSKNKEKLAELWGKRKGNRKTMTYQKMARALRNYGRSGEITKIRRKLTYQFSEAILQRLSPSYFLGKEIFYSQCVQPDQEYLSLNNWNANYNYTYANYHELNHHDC
# In short: as §1
# ELF4 = ELF4 (Homo sapiens, UniProt Q99607 1-663); settings: protein: recombinant; tags: N-terminal GST; dsDNA, one strand shown
# In short: as §1
# ELK4 = target: T9, ELK4 (Homo sapiens, UniProt P28324-2 1-405); settings: protein: recombinant; tags: N-terminal GST; dsDNA, one strand shown
# T9 sequence: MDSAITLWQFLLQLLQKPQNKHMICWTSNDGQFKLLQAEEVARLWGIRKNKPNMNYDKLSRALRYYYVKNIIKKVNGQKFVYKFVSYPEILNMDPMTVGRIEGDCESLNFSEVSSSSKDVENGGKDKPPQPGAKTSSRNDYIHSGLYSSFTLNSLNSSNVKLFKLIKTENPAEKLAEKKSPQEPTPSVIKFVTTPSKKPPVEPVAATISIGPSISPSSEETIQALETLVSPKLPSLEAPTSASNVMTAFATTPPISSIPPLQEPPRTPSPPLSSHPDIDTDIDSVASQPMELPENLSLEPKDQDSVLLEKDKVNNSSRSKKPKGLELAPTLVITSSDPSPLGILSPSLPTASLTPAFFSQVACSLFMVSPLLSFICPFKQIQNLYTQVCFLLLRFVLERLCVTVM
# In short: as §1
# ETV2 = target: T10, ETV2 (Homo sapiens, UniProt O00321 1-342); settings: protein: recombinant; tags: N-terminal GST; dsDNA, one strand shown
# T10 sequence: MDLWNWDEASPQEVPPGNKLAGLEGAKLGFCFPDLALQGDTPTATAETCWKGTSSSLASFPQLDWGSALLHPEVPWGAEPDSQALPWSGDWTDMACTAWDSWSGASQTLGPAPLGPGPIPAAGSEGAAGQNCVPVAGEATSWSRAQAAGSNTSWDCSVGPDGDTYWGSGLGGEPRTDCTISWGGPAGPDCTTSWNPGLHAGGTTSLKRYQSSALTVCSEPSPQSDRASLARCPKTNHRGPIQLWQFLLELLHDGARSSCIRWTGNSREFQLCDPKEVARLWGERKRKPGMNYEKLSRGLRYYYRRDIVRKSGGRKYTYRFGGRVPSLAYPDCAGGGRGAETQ
# In short: as §1
# ELF3 = target: T11, ELF3 (Homo sapiens, UniProt P78545 1-371); settings: protein: recombinant; tags: N-terminal GST; dsDNA, one strand shown
# T11 sequence: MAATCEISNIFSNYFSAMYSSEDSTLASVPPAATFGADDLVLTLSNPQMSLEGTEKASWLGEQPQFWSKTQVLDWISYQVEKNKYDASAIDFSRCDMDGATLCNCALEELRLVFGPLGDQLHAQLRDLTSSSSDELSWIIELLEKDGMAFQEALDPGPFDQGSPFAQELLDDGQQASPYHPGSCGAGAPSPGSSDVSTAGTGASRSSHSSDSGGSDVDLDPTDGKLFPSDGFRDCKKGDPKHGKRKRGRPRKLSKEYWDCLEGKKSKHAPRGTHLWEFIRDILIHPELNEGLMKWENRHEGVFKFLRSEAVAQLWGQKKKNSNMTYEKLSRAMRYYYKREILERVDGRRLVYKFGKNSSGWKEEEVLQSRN
# In short: as §1
# CRX = CRX (Homo sapiens, UniProt O43186 1-299); settings: protein: recombinant; tags: N-terminal GST; dsDNA, one strand shown
# In short: as §1
# ETV1 = ETV1 (Homo sapiens, UniProt P50549 1-477); settings: protein: recombinant; tags: N-terminal GST; dsDNA, one strand shown
# In short: as §1
# Chain of CRX (O43186 whole entry): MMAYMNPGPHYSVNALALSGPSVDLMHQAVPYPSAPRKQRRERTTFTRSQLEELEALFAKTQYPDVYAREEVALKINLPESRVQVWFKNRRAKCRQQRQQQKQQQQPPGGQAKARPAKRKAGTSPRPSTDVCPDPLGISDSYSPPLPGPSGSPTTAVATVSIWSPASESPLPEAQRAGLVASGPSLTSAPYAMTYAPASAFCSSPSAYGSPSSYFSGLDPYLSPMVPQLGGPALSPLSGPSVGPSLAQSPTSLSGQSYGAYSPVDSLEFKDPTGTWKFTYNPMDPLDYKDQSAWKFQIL
# Chain of ETV1 (P50549 whole entry): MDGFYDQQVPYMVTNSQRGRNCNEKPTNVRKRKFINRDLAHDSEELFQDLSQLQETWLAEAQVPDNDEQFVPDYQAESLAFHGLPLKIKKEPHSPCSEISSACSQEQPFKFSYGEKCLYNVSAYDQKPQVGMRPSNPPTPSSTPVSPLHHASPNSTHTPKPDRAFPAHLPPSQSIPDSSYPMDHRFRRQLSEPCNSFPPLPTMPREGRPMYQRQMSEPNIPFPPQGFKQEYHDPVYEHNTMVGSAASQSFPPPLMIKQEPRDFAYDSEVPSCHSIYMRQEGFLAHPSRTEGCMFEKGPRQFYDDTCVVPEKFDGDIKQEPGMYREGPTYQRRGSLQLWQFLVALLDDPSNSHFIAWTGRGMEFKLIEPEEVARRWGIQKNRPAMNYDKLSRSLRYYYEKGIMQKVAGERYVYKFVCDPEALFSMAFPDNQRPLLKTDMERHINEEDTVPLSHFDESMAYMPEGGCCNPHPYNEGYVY
# Chain of ELF1 (P32519 whole entry): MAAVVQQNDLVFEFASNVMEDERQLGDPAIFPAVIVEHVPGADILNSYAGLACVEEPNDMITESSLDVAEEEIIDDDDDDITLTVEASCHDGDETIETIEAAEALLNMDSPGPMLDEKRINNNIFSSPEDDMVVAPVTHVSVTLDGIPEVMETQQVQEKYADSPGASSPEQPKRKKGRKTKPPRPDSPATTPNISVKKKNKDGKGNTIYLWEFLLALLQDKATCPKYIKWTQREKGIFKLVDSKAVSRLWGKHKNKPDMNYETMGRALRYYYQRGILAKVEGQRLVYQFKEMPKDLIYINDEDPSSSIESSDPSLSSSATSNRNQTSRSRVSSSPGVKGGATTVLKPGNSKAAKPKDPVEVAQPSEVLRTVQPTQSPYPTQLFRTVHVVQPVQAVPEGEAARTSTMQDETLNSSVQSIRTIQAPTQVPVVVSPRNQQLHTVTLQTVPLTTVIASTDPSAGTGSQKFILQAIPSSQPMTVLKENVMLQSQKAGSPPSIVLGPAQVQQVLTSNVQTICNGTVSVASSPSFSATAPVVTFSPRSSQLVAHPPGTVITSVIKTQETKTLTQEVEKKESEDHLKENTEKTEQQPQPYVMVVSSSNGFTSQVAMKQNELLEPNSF
# Chain of ETV5 (P41161 whole entry): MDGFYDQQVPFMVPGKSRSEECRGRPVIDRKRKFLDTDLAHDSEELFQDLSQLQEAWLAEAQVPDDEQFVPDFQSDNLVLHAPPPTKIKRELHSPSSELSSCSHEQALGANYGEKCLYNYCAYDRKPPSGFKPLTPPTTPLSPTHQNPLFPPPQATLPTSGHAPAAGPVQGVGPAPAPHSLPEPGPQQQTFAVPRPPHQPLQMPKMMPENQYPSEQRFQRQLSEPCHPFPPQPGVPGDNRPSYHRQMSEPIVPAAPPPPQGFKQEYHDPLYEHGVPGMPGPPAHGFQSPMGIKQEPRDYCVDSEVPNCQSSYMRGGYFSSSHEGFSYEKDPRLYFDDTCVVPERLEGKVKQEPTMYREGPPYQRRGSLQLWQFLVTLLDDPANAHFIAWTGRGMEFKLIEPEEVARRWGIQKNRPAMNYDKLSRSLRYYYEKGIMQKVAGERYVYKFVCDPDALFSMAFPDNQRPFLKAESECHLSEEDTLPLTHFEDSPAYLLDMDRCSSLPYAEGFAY
# Chain of HSF1 (Q00613 whole entry): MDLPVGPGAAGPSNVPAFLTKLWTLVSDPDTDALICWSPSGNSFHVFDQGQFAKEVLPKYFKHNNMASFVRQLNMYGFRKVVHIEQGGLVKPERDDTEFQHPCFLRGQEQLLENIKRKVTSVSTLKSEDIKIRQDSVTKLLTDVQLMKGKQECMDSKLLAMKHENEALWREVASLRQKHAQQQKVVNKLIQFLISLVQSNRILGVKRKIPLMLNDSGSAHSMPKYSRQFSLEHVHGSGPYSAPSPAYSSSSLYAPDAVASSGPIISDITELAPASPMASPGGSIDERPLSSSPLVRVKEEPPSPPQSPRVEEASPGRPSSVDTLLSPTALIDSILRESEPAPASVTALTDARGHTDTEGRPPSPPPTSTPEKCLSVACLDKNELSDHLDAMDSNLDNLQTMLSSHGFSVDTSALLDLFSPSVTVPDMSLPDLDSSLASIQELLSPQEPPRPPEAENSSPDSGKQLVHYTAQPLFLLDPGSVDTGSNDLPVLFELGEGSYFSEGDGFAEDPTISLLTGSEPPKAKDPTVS
# Chain of ELF4 (Q99607 whole entry): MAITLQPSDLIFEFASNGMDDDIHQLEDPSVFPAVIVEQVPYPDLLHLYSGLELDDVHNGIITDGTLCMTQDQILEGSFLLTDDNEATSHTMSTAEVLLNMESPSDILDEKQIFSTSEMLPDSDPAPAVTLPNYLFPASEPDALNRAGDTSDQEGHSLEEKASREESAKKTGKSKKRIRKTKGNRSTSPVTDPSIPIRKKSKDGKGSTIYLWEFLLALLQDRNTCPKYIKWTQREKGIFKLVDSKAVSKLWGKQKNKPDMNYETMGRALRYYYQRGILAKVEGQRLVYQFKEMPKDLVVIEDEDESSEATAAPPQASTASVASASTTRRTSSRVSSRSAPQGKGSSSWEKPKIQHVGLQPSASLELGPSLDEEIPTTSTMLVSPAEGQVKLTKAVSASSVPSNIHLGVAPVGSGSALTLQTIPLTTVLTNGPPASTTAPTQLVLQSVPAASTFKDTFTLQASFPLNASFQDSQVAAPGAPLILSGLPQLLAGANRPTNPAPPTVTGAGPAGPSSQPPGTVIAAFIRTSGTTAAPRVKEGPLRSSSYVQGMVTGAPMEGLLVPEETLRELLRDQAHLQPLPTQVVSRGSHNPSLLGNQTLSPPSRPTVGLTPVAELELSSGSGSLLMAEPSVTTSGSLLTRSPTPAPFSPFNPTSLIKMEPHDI
# Chain of SPIB (Q01892 whole entry): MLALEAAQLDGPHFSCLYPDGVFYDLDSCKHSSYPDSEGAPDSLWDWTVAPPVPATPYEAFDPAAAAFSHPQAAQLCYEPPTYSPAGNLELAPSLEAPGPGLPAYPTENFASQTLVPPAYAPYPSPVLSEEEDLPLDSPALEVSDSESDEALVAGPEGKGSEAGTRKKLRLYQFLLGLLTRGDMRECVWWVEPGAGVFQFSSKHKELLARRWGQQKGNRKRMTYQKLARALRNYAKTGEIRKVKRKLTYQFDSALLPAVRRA
sequence,measurement,setting,value
TAAATT,binding signal,FLI1,"1.26 fold enrichment (6-mer frequency, TF over GST control)"
same,binding signal,ELK1,"1.22 fold enrichment (6-mer frequency, TF over GST control)"
same,binding signal,GABPA,"1.2 fold enrichment (6-mer frequency, TF over GST control)"
same,binding signal,ERG,"1.22 fold enrichment (6-mer frequency, TF over GST control)"
same,binding signal,ELF1,"1.27 fold enrichment (6-mer frequency, TF over GST control)"
same,binding signal,EHF,"1.32 fold enrichment (6-mer frequency, TF over GST control)"
same,binding signal,SPI1,"1.22 fold enrichment (6-mer frequency, TF over GST control)"
same,binding signal,SPIB,"1.3 fold enrichment (6-mer frequency, TF over GST control)"
same,binding signal,ELK3,"1.31 fold enrichment (6-mer frequency, TF over GST control)"
same,binding signal,FEV,"1.25 fold enrichment (6-mer frequency, TF over GST control)"
same,binding signal,ETV5,"1.26 fold enrichment (6-mer frequency, TF over GST control)"
same,binding signal,HSF1,"1.51 fold enrichment (6-mer frequency, TF over GST control)"
same,binding signal,SPIC,"1.25 fold enrichment (6-mer frequency, TF over GST control)"
same,binding signal,ELF4,"1.17 fold enrichment (6-mer frequency, TF over GST control)"
same,binding signal,ELK4,"1.31 fold enrichment (6-mer frequency, TF over GST control)"
same,binding signal,ETV2,"1.34 fold enrichment (6-mer frequency, TF over GST control)"
same,binding signal,ELF3,"1.32 fold enrichment (6-mer frequency, TF over GST control)"
same,binding signal,CRX,"1.76 fold enrichment (6-mer frequency, TF over GST control)"
same,binding signal,ETV1,"1.17 fold enrichment (6-mer frequency, TF over GST control)"
